Structures are written as SMILES. Unmarked numbers belong to inactive results. Inconclusive results are not listed. Active and inactive are the calls of the source. Calls follow the shape of the dose curve; as a rule, active = well fitted inhibition curve with a large enough effect; inconclusive = small, poorly fitted or top-dose-only effect; inactive = flat fitted curve, though single readings scatter.

Chain of Phospholipid hydroperoxide glutathione peroxidase GPX4 (Homo sapiens) (P36969 whole entry, looked up): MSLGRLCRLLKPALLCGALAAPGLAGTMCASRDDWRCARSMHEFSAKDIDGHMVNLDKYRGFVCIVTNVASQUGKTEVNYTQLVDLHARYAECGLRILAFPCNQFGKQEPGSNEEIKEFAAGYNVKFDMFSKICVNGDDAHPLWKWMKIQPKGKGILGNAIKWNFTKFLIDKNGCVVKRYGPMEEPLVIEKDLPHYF

The first experiment concerns the target Phospholipid hydroperoxide glutathione peroxidase GPX4 (Homo sapiens) (UniProt P36969). As to the kind of experiment: Primary qHTS Assay for Inhibitors of Recombinant Selenoprotein Glutathione Peroxidase 4 (GPX4) (AID 1845192). Also: nearly all actives have a fitted effect of over 65% in size. As to activity change, negative = inhibition: % is scaled to controls: 0 for no effect and ±100 for the full control effect. The following applies: recombinant GPX4, GR-coupled NADPH fluorescence, 15 min; series mostly up to 50 µM; activity change, negative = inhibition: at the top concentration. An outline of the steps: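 NADPH consumption followed by fluorescence at 340/450 nm, t=0 and after 15 min at room temperature. Reaction started with cumene hydroperoxide (0.5 mM final) after 30 min compound–GPX4 preincubation; final 200 nM GPX4, 100 nM GR, 1 mM GSH, 0.5 mM NADPH.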
For `C=CC(=O)N1CCC[C@@H](n2nc(-c3cccc(C(=O)Nc4ccc(C(C)C)c(C)c4)c3)c3c(N)ncnc32)C1`, the “activity change, negative = inhibition” value was -9.82%.
On the same count and under the same terms, the same measure for `COC(=O)c1sccc1S(=O)(=O)Nc1ccc(Nc2ccccc2)cc1OC`: 2.02%.
The same measure, in the same setting: in the case of `Cc1[nH]c2ccccc2c1CCNCc1ccc(/C=C/C(=O)NO)cc1` it was -0.986%; in that of `C/C=C/[C@@H]1C=C[C@@H]2C[C@H](C)CC[C@H]2[C@]1(C)/C(O)=C1/C(=O)[C@@H](CO)N(C)C1=O`, -5.44% [at 27.8 µM].
Same read-out and setting: the same measure for `CC1(C(=O)Nc2ccc(F)nc2)CCCN1c1nc(Nc2cc(C3CC3)[nH]n2)c2cccn2n1` (stereo unspecified): -1.26%; for `C[C@H]1CC[C@@]2(OC1)O[C@H]1CC3C4CC[C@H]5C[C@@H](O)CC[C@]5(C)C4=CC(=O)[C@]3(C)[C@H]1[C@@H]2C` (stereo partly specified): -14.8% [at 27.8 µM]; for `Cc1c(F)ccc(C(=O)Nc2cc([N+](=O)[O-])ccc2N2CCN(C)CC2)c1Cl`: 0.376%.
For the molecule `CCCCc1ccc(NS(=O)(=O)c2ccc(F)cc2)cc1`, the “activity change, negative = inhibition” value was -5.62%.
Still for that read-out and setting: the same measure for `COc1cc(C(C)C)c(Oc2cnc(N)nc2N)cc1I`: -4.22%; for `O=C1Nc2ccccc2-c2nc3ccccc3c(=O)n2-c2c(O)cccc21`: -7.26% [at 27.8 µM].
Same read-out and setting: the same measure for `CC(C)C[C@@H](C(=O)N[C@@H](Cc1ccc(OCc2ccccc2)cc1)C(=O)NC(C)(C)C)N(C)Cc1ccc(C(C)(C)C)cc1`: -20.2%.
Same read-out and setting: in the case of `C=C1CCC2[C@](C)(CCC[C@@]2(C)C=O)[C@H]1CC/C(C)=C/CO` (stereo partly specified) it was -20.4%.
For `Cc1[nH]c2ccc(F)cc2c1-c1nc2c3cccnc3c3ncccc3c2[nH]1`, the outcome was inactive.
Take `CCn1c(=O)c(-c2ccc(-c3cncs3)cc2Cl)cc2cnc(Nc3ccc(N4CCN(C)CC4)cc3)nc21`: the “activity change, negative = inhibition” value was -1.85%.
The same measure, in the same setting: in the case of `C=CCCN1CCC2(CC1)CN(C(=O)c1c(F)cccc1F)c1ccc(Cl)cc12` it was -4.33%.
Still for that read-out and setting: in the case of `CC1(C)CC[C@]2(C(=O)O)CC[C@]3(C)C(=CCC4[C@@]5(C)C[C@@H](O)[C@H](O)C(CO)(CO)C5CC[C@]43C)C2[C@@H]1O` (stereo partly specified) it was -8.76% [at 27.8 µM]; in that of `C=C1C(=O)O[C@@H]2C[C@H](C)[C@@H]3CC(=O)[C@H](O)[C@@]3(C)C[C@H]12`, -7.63%; in that of `O=C1NC(=O)C(c2cnc3ccccn23)=C1c1cn2c3c(cc(F)cc13)CN(C(=O)N1CCCCC1)CC2`, -14.5%.
Same read-out and setting: the same measure for `CCOc1ccc(-n2c(C(C)N(Cc3cccnc3)C(=O)Cc3ccc(F)c(C(F)(F)F)c3)nc3ncccc3c2=O)cc1` (stereo unspecified): 1.79%; for `CCOc1ccc(-n2c([C@@H](C)N(Cc3cccnc3)C(=O)Cc3ccc(OC(F)(F)F)cc3)nc3ncccc3c2=O)cc1`: -21.8%; for `COc1cc(CCO)ccc1O[C@@H]1O[C@H](CO)[C@@H](O)[C@H](O)[C@H]1O`: -6.55% [at 27.8 µM].
Turning to `CN(C)CCN(Cc1ccccc1)C(=O)c1cc(-c2ccc(F)cc2)n2nc(C(C)(C)C)cc2n1`, the “activity change, negative = inhibition” value was -4.25%.
With `C/C1=C/CCC2=CC(OC2=O)C(C)(C)/C=C/C1=O` (stereo unspecified), the “activity change, negative = inhibition” value is -13.9%.
Same read-out and setting: in the case of `O=C(NCCN1CCN(c2cccc3ccc(O)cc23)CC1)c1ccc(F)cc1` it was -17.9%; in that of `CC(=O)OC1C(O)CC2(C)C(CCC3(C)C2CC=C2C4C5(CCC(CO[C@@H]6O[C@H](CO)[C@@H](O)[C@H](O)[C@H]6O)(OC5=O)C4(C)O)C(O)CC23C)C1(C)C` (stereo partly specified), -5.07% [at 15.3 µM].
Still for that read-out and setting: in the case of `C#CCNCc1cc2cc(OCc3ccccc3)ccc2[nH]1` it was -8.37%; in that of `O=c1nc(-c2ccccn2)sc2ccccc12`, -20.1%.
For `C=C1C(=O)OC2CC(C)C(CCC(C)O)=CCC12` (stereo unspecified), the result was inactive.
On to `C=C1CC2OC(=O)C(=C)C2C(O)/C=C(\C)CCC1O` (stereo unspecified), for which the “activity change, negative = inhibition” value was 0.601%.
Same read-out and setting: in the case of `COc1ccc(CNCc2cccc3ccccc23)cc1` it was 3.18%; in that of `COc1ccccc1C(=O)Nc1cc2c(cc1N1CCCC1)n(C)c(=O)n2C`, 4.61%; in that of `CCO[C@H]1CN(C2CCC(O)(c3ccc4c(c3)OCO4)CC2)C[C@@H]1NC(=O)CNC(=O)c1cccc(C(F)(F)F)c1` (stereo partly specified), -4.78%.
Turning to `COc1cc2c(cc1OCCCN1CCCC1)N=C(N)C21CCC1`, the Potency entry was “inactive”.
As to `Cc1cc(C)c(S(=O)(=O)n2cc(C)cc2C)c(C)c1`, the “activity change, negative = inhibition” value is 10%.
On the same count and under the same terms, the same measure for `CNC(=O)c1ccc2c(c1)CCO[C@H]2CCN1CCN(c2ccc(OC)cc2)CC1`: 1.68%; for `CCCC(CCC)C(=O)NCc1ccc2c(cnn2-c2ccccc2OC)c1`: -7.54%; for `Cc1cc2c(N3CCCC3)nc(N3CCCC3)nc2n1C`: -13.1%.
On the same count and under the same terms, the same measure for `C[C@H]1CO[C@@H]2Cn3cc(C(=O)NCc4ccc(F)cc4F)c(=O)c(O)c3C(=O)N12`: -2.25%.

For another experiment, the target named is Luciferin 4-monooxygenase (Photinus pyralis) (UniProt P08659). As to the kind of experiment: Primary firefly luciferase (FLuc) qHTS assay for identification of artifact compounds. (AID 1845220). Also: nearly all actives have a fitted effect of over 60% in size. Also: potency is read from the fitted curve at half-maximal effect.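 As to activity change, negative = inhibition: plate controls were DMSO vehicle for no effect and no enzyme for full effect.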 As to conditions: purified firefly luciferase, luminescence, 5 min; series mostly up to 54.1 µM; activity change, negative = inhibition: at the top concentration. A digest of the protocol: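 Cell-free, 1536-well qHTS. Buffer pH 7.6 with 0.01% Tween-20 and 0.05% BSA; 10 uM D-luciferin, 10 uM ATP; 10 nM P. pyralis luciferase; luminescence after 5 min.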
Take `C=CC(=O)N1CCC[C@@H](n2nc(-c3cccc(C(=O)Nc4ccc(C(C)C)c(C)c4)c3)c3c(N)ncnc32)C1`: the Potency was 6.75 µM (active).
Take `COC(=O)c1sccc1S(=O)(=O)Nc1ccc(Nc2ccccc2)cc1OC`: the result was inactive.
Same read-out and setting: the same measure for `Cc1[nH]c2ccccc2c1CCNCc1ccc(/C=C/C(=O)NO)cc1`: “inactive”.
Regarding `C/C=C/[C@@H]1C=C[C@@H]2C[C@H](C)CC[C@H]2[C@]1(C)/C(O)=C1/C(=O)[C@@H](CO)N(C)C1=O`, the “activity change, negative = inhibition” value was 1.67%.
As to `CC1(C(=O)Nc2ccc(F)nc2)CCCN1c1nc(Nc2cc(C3CC3)[nH]n2)c2cccn2n1` (stereo unspecified), the molecule was classed as inactive.
On to `C[C@H]1CC[C@@]2(OC1)O[C@H]1CC3C4CC[C@H]5C[C@@H](O)CC[C@]5(C)C4=CC(=O)[C@]3(C)[C@H]1[C@@H]2C` (stereo partly specified), for which the “activity change, negative = inhibition” value is -4.73% [at 25.7 µM].
Same read-out and setting: the same measure for `Cc1c(F)ccc(C(=O)Nc2cc([N+](=O)[O-])ccc2N2CCN(C)CC2)c1Cl`: -3.09%; for `CCCCc1ccc(NS(=O)(=O)c2ccc(F)cc2)cc1`: 2.51%.
For the molecule `COc1cc(C(C)C)c(Oc2cnc(N)nc2N)cc1I`, the result was inactive.
As for `O=C1Nc2ccccc2-c2nc3ccccc3c(=O)n2-c2c(O)cccc21`, the “activity change, negative = inhibition” value was -7.69%.
Same read-out and setting: in the case of `CC(C)C[C@@H](C(=O)N[C@@H](Cc1ccc(OCc2ccccc2)cc1)C(=O)NC(C)(C)C)N(C)Cc1ccc(C(C)(C)C)cc1` it was -11%.
With `C=C1CCC2[C@](C)(CCC[C@@]2(C)C=O)[C@H]1CC/C(C)=C/CO` (stereo partly specified), the call was inactive.
As for `Cc1[nH]c2ccc(F)cc2c1-c1nc2c3cccnc3c3ncccc3c2[nH]1`, the “activity change, negative = inhibition” value is 3.3%.
As for `CCn1c(=O)c(-c2ccc(-c3cncs3)cc2Cl)cc2cnc(Nc3ccc(N4CCN(C)CC4)cc3)nc21`, the “activity change, negative = inhibition” value is -12.1%.
As for `C=CCCN1CCC2(CC1)CN(C(=O)c1c(F)cccc1F)c1ccc(Cl)cc12`, the molecule was classed as inactive.
For the molecule `CC1(C)CC[C@]2(C(=O)O)CC[C@]3(C)C(=CCC4[C@@]5(C)C[C@@H](O)[C@H](O)C(CO)(CO)C5CC[C@]43C)C2[C@@H]1O` (stereo partly specified), the “activity change, negative = inhibition” value is -7.56% [at 25.7 µM].
On the same count and under the same terms, in the case of `C=C1C(=O)O[C@@H]2C[C@H](C)[C@@H]3CC(=O)[C@H](O)[C@@]3(C)C[C@H]12` it was -5.35%; in that of `O=C1NC(=O)C(c2cnc3ccccn23)=C1c1cn2c3c(cc(F)cc13)CN(C(=O)N1CCCCC1)CC2`, -2.13%; in that of `CCOc1ccc(-n2c(C(C)N(Cc3cccnc3)C(=O)Cc3ccc(F)c(C(F)(F)F)c3)nc3ncccc3c2=O)cc1` (stereo unspecified), 2.73%.
Same read-out and setting: in the case of `CCOc1ccc(-n2c([C@@H](C)N(Cc3cccnc3)C(=O)Cc3ccc(OC(F)(F)F)cc3)nc3ncccc3c2=O)cc1` it was -5.15%; in that of `COc1cc(CCO)ccc1O[C@@H]1O[C@H](CO)[C@@H](O)[C@H](O)[C@H]1O`, -4.94%.
In the case of `CN(C)CCN(Cc1ccccc1)C(=O)c1cc(-c2ccc(F)cc2)n2nc(C(C)(C)C)cc2n1`, the outcome was inactive.
On to `C/C1=C/CCC2=CC(OC2=O)C(C)(C)/C=C/C1=O` (stereo unspecified), for which the “activity change, negative = inhibition” value was -2.32%.
In the case of `O=C(NCCN1CCN(c2cccc3ccc(O)cc23)CC1)c1ccc(F)cc1`, the result was inactive.
On to `CC(=O)OC1C(O)CC2(C)C(CCC3(C)C2CC=C2C4C5(CCC(CO[C@@H]6O[C@H](CO)[C@@H](O)[C@H](O)[C@H]6O)(OC5=O)C4(C)O)C(O)CC23C)C1(C)C` (stereo partly specified), for which the “activity change, negative = inhibition” value was 2.67% [at 25.7 µM].
On the same count and under the same terms, in the case of `C#CCNCc1cc2cc(OCc3ccccc3)ccc2[nH]1` it was -3.12%.
On the same count and under the same terms, in the case of `O=c1nc(-c2ccccn2)sc2ccccc12` it was -19.4%.
For the molecule `C=C1C(=O)OC2CC(C)C(CCC(C)O)=CCC12` (stereo unspecified), the Potency is 6.75 µM (active).
With `C=C1CC2OC(=O)C(=C)C2C(O)/C=C(\C)CCC1O` (stereo unspecified), the “activity change, negative = inhibition” value was -3.6%.
Still for that read-out and setting: in the case of `COc1ccc(CNCc2cccc3ccccc23)cc1` it was 4.47%.
For the molecule `COc1ccccc1C(=O)Nc1cc2c(cc1N1CCCC1)n(C)c(=O)n2C`, the molecule was called inactive.
With `CCO[C@H]1CN(C2CCC(O)(c3ccc4c(c3)OCO4)CC2)C[C@@H]1NC(=O)CNC(=O)c1cccc(C(F)(F)F)c1` (stereo partly specified), the “activity change, negative = inhibition” value is -3.14%.
On the same count and under the same terms, in the case of `COc1cc2c(cc1OCCCN1CCCC1)N=C(N)C21CCC1` it was 2.21%.
For the molecule `Cc1cc(C)c(S(=O)(=O)n2cc(C)cc2C)c(C)c1`, the call was inactive.
Regarding `CNC(=O)c1ccc2c(c1)CCO[C@H]2CCN1CCN(c2ccc(OC)cc2)CC1`, the outcome was inactive.
In the case of `CCCC(CCC)C(=O)NCc1ccc2c(cnn2-c2ccccc2OC)c1`, the “activity change, negative = inhibition” value was 0.755%.
Turning to `Cc1cc2c(N3CCCC3)nc(N3CCCC3)nc2n1C`, the call was inactive.
As for `C[C@H]1CO[C@@H]2Cn3cc(C(=O)NCc4ccc(F)cc4F)c(=O)c(O)c3C(=O)N12`, the “activity change, negative = inhibition” value was 3.88%.

For the origin of these results see PubChem BioAssay (NCATS).
